Test results: ChEMBL document CHEMBL3988442, “University of Dundee, Small-Polar-MMV Screening Library” (2021)
About 1,200 (3.2%) of roughly 38,000 compounds showed an effect of 50% or more. The median lay at about -58%. The sample as a whole holds a higher share of strong results than the screen did.

system: Plasmodium falciparum; test: Calibr Malaria Delayed Death Assay SOP; assay type: functional, organism-based; parameters: scale not given: in the data most compounds retested in dose-response had high values; conditions: concentration 4.99e-06 (unit not given; other assays of the set use mol/L)

Row | Structure (SMILES) | Percent Effect [%]
1 | Cc1ccc2c(c1)CCC21CCN(C(=O)CN(C)C)CC1.O=C(O)C(F)(F)F | 50.73
2 | CC(=O)Nc1cccc(-c2ccccc2CCN)c1 | -111.2
3 | Cc1cc(C)c2cc(CNC(C)C)c3nn(C)c(=O)n3c2c1 | 20.42
4 | Cc1c(C2N3C[C@]4(C(C)C)CN2C[C@](C(C)C)(C3)C4=O)[nH]c(=O)[nH]c1=O (some centres undefined) | -140.7
5 | O=C(O)C(F)(F)F.c1cncc(-c2ccc3c(c2)C2(CC3)CCN(c3nncs3)CC2)c1 | 21.42
6 | O=C(C1CNCCO1)N1CCCC(c2ccccc2)(c2ccccc2)C1 (centres undefined) | 79.21
7 | CN(C)S(=O)(=O)N1CCCC(c2cccc(Cc3ccccc3F)n2)C1 (centres undefined) | -73.25
8 | COc1ccc(-c2noc(CN3CC(n4cc(C)cn4)C3)n2)cc1 | -35.96
9 | Cc1c[nH]c(C(=O)N2CCCC2c2ccc(C(=O)N3CCSCC3)s2)n1 (centres undefined) | -168.9
10 | COc1ccc(-c2ccccc2CCN)c(OC)c1OC | 81.6
11 | CCCN(CCc1ccccc1)C(=O)c1ccccc1NCC(=O)O | -32.98
12 | O=C(c1cccnc1SC/C=C/c1ccccc1)N1CC[C@H](O)C1 | -73.62
13 | COCC1CN(Cc2ccsc2)Cc2cnn(C)c21 (centres undefined) | -44.18
14 | CN1CCCCC1CCC(=O)NCCCn1ncc2ccccc21 (centres undefined) | -37.16
15 | CCCNc1ncc(-c2cc(C3CC3)nc(N)c2C#N)cn1 | 54.19
16 | CN1CCCC2(CCN(S(=O)(=O)c3ccc(-c4cnco4)s3)C2)C1=O (centres undefined) | -20.09
17 | O=C(O)C(F)(F)F.O=C(O)C(F)(F)F.OCCN1CC2(CCN(CC3CC3)CC2)c2ccccc21 | -50.6
18 | Cc1nc(N2CCN(C)CC2)ncc1C(=O)N1CCCCCC1 | -28.58
19 | N#Cc1ccc(NCCCN2C(=O)COc3ccccc32)nc1 | -38.04
20 | CC(NCc1cnc(C2CCC2)s1)c1ccccc1-n1cccn1 (centres undefined) | -47.47
21 | Fc1ccccc1C1(CNC2CCOC3(CCOCC3)C2)CCCC1 (centres undefined) | 75.67
22 | O=C(O)C(F)(F)F.c1ccc2c(c1)N(CC1CCOC1)CC21CCN(c2cnccn2)CC1 (centres undefined) | 68.42
23 | CCN(C)C(=O)c1cccc(C(=O)N(C)Cc2cccc(O)c2)c1 | -54.27
24 | Cc1c(C(=O)N2CCOCC2)n(C)c2ccc(Cl)cc12.Cl | -79.72

Row | Structure (SMILES) | Percent Effect [%]
25 | Cc1cccc(CN2CCC(NCC3CNc4cc(C)nn4C3)CC2)c1 (centres undefined) | 85.82
26 | OC1(CN2CCCCC2)CCN(Cc2c[nH]c(CC3CCCC3)n2)C1 (centres undefined) | 52.98
27 | CCOCCCNCc1cc2c(C)cc(C)cc2n2c(=O)n(C)nc12 | -70.5
28 | Cc1cc(NCCNc2cccnc2)nc(-c2ccccc2O)n1 | -179.2
29 | CC1c2ncc(Cn3cccn3)n2CCN1S(C)(=O)=O.O=C(O)C(F)(F)F (centres undefined) | -110.2
30 | CC(C)CC(C)NC1CCN(c2ccc(-c3cscn3)cc2)CC1 (centres undefined) | -115.7
31 | Cc1cccc(C)c1OCCCN1CCN(CC2CCCO2)CC1 (centres undefined) | 11.15
32 | CC(C)Nc1nc2c(cc1C(=O)O)CCN(Cc1ccsc1)CC2.O=C(O)C(F)(F)F.O=C(O)C(F)(F)F | -107.1
33 | O=S(=O)(c1ccc(-c2cnco2)cc1)N1CCCC(O)(CO)CC1 (centres undefined) | -42.75
34 | CCN(CC)CCNC(=O)c1cnc(-c2ccccc2)nc1 | -36.61
35 | O=S(=O)(NC[C@H]1C[C@@H]2CCN1C[C@@H]2CN1CCCC1)c1ccc(Cl)cc1 | 89.33
36 | Cc1ccc(CN2CCc3ncnc(-c4ccoc4)c3CC2)o1.O=C(O)C(F)(F)F | -147
37 | COc1cccc(CN2C[C@@H]3COC[C@]3(COc3cccnc3)C2)c1.O=C(O)C(F)(F)F.O=C(O)C(F)(F)F | 12.68
38 | CN(Cc1cccnc1)C1CC2(CCN(C(=O)c3ccnnc3)CC2)C1 | -29.79
39 | Cc1cc2n(n1)CC(CNC1CCN(C3CC3)CC1)CN2 (centres undefined) | -73.71
40 | CN1CCC2(CCN(S(=O)(=O)c3ccc(-c4cnco4)s3)CC2)C1 | 67.52
41 | Cc1ccc(CSc2ncc(Br)c(C(=O)O)n2)cc1 | -107.1
42 | c1cnc(N2CCCC(c3cncc(-n4ccnc4)n3)C2)nc1 (centres undefined) | -26.3
43 | O=C(O)C(F)(F)F.O=C(O)C(F)(F)F.O=C(O)C(F)(F)F.c1ccc(CN2C[C@@H]3COC[C@]3(COCc3ccncc3)C2)nc1 | -55.25
44 | O=C(CSc1nnc2n1N=CN(c1ccccc1)C2)c1ccccc1 | -130.4
45 | COc1ccc(CN2CC[C@H](O)[C@@H]2Cc2cnn(C)c2)cc1.O=C(O)C(F)(F)F | -6.903
46 | CN(Cc1ncc[nH]1)c1nc(-c2ccccn2)nc2c1CCNCC2 | 54.09
47 | CN(Cc1cccnc1)c1nccc(N2CCN[C@H]3CS(=O)(=O)C[C@H]32)n1 | -59
48 | CCOc1ccc(-c2cc(CCN)ccc2OC)cc1 | -62.01

Row | Structure (SMILES) | Percent Effect [%]
49 | Cc1nonc1CN(C)Cc1nc(-c2cccc(F)c2F)oc1C | -82.79
50 | OC1(CN2CCCC2)CCCN(Cc2c[nH]c(CC3CCCC3)n2)C1 (centres undefined) | 36.89
51 | COc1ccc(-c2c(C)nn3c(=N)c(C#N)n[nH]c23)cc1 | -120.8
52 | CCn1ncc2c1C(COC)CN(Cc1ccc(C)o1)C2 (centres undefined) | -90.58
53 | c1ccc(Cc2noc(CCNC3CCOC4(CCOCC4)C3)n2)cc1 (centres undefined) | -44.81
54 | CN(C)CCN1CCO[C@@H]2CCN(C(=O)c3cccn3C)CC[C@H]21 | -62.97
55 | CCOCCN1CCN(C(C)C(=O)Nc2ccnn2C(C)C)CC1 (centres undefined) | -116
56 | Cc1cc(C)c2cc(CNCc3ccc(C)o3)c3nn(C)c(=O)n3c2c1 | 62.16
57 | O=C(Cc1ccsc1)N1Cc2nc(CN3CCCCC3)oc2C1.O=C(O)C(F)(F)F | -52.68
58 | Cc1ccc2nc(CN(C)Cc3[nH]nc4c3CCC4)[nH]c2c1C | 36.38
59 | CCS(=O)(=O)N1CCC2(CC1)CN(CC1CCOC1)c1ccccc12.O=C(O)C(F)(F)F (centres undefined) | 19.88
60 | Cc1ccc(CN(Cc2ccncc2)C2CCN(C)CC2)s1 | 33.34
61 | COc1cccc(CCC(=O)Nc2cnc3c(c2)c(C)nn3C)c1OC | -140.4
62 | CN1CCCC2(CCN(C(=O)c3ccncc3)C2)C1 (centres undefined) | -70.03
63 | O=C(O)C(F)(F)F.O=C1COC2(CCN(c3ncccn3)CC2)CN1Cc1ccccn1 | -77.45
64 | Cc1ccc2c(c1)C1(CC2)CCN(CC(=O)O)CC1.O=C(O)C(F)(F)F | -81.36
65 | O=C(O)C(F)(F)F.O[C@@H]1CCN(CC2CCOC2)[C@H]1Cc1ccccc1 (some centres undefined) | -110.3
66 | Cn1cc(CN2CC[C@H](O)[C@@H]2Cc2ccccc2)cn1.O=C(O)C(F)(F)F | 22.75
67 | Cc1ccc(CNC(=O)c2cc(C)n(C)n2)o1 | -43.25
68 | CC(C)Oc1ncccc1CNC(=O)c1ccc(=O)[nH]n1 | -94.73
69 | Cc1ccc(S(=O)(=O)N2CCN(C)C3(CCC(=O)N(C)CC3)C2)s1 (centres undefined) | -170.6
70 | N[C@H]1CN(S(=O)(=O)c2cccnc2)C[C@@H]1C1CC1 | -65.5
71 | CCC1CN(CC(=O)NCCN(CC)CC)c2ccccc2S1 (centres undefined) | 75.77
72 | O=S(=O)(NC[C@H]1C[C@@H]2CCN1C[C@@H]2CN1CCOCC1)c1ccccc1 | -72.09

Row | Structure (SMILES) | Percent Effect [%]
73 | COc1ccc(C(N)=O)cc1NCc1ncc(-c2cccs2)o1 | -57.49
74 | Cn1cc(CN2CC[C@@H](O)[C@@H]2Cc2ccccc2)cn1 | -45.02
75 | N#Cc1c(Cl)nsc1NCCCN1C(=O)COc2ccccc21 | 55.67
76 | Cc1nc(CCNC(=O)C2CC(=O)N(C(C)C)C2)cs1 (centres undefined) | -69.29
77 | COc1ccc(-c2ncccc2C(=O)N2C[C@H]3CC[C@@H]2C3)cn1 | -112.3
78 | COC(=O)c1cccn1C1CCN(C(=O)c2ccc(C)cc2O)CC1 | -37.36
79 | O=C(NCCn1cccc1)C(c1ccccc1)N1CCCC1 (centres undefined) | 54.29
80 | CN1CCC2(CCCN(S(=O)(=O)c3ccc(-c4cnco4)s3)C2)C1 (centres undefined) | 50.7
81 | COCCN1CCCC2(CCN(Cc3nnc(C4CC4)o3)C2)C1=O (centres undefined) | -62.36
82 | c1cc(-c2cscn2)cc(N2CCC(NCCc3cccs3)CC2)c1 | 23.18
83 | CC(C)n1cc(N2CC(C(=O)N3CCc4ccccc4C3)CC2=O)cn1 (centres undefined) | -62.91
84 | CC(=O)c1ccc(NC(=O)N[C@H](C(=O)O)C(C)C)cc1 | -95.29
85 | COc1ncccc1CN1C[C@@H]2COC[C@]2(COc2cccnc2)C1.O=C(O)C(F)(F)F.O=C(O)C(F)(F)F.O=C(O)C(F)(F)F | -33.52
86 | NCc1ccccc1Sc1ccc(O)cc1.O=C(O)/C=C\C(=O)O | 55.63
87 | CN(Cc1cc2n(n1)CCNC2)Cc1n[nH]c2c1CCC2 | -20.1
88 | Cc1ccccc1C1CCN(CCNC(=O)CS(C)(=O)=O)C1 (centres undefined) | -6.702
89 | COc1cc(C)sc1C(=O)NCCC(=O)N(C)Cc1ccccc1 | 58.21
90 | CCc1ccc2nc(-c3cnn(C)c3)cc(C(=O)N3CCOCC3)c2c1 | -101.2
91 | CN(Cc1ccc(-n2cccn2)cc1)c1cc(N)nc(N)n1 | 39.62
92 | O=C(NCCN1CCCCC1)c1cccc(Cl)c1Cl | 47.98
93 | COc1ccc(CCN)cc1-c1ccc(C(N)=O)cc1 | 6.686
94 | O=C(NCc1ccccc1-n1cccn1)N1CCN2CCCCC2C1 (centres undefined) | -71.32
